Rab9 prom act = activators of Rab9 promoter; AID 485297; 320,000 compounds, 2.8% hits; Potency, µM (series often up to 9.22 µM), without a hit: top-dose activation, negative = inhibition, most hits filed as activators; Huh7 Rab9 promoter-luciferase reporter, luminescence, 24 h; further: % of control where 0% means no effect; nearly all actives have a fitted effect of over 60% in size
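Rab9 promoter-driven luciferase in stably transfected Huh7 cells; 1500 cells/well rested 2 h, exposed to compound in DMSO for 24 h at 37 °C, 5% CO2. Luminescence read 10 min after adding luciferase reagent at ambient temperature.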
uPA generation = inhibitors of cell surface uPA generation; cell surface uPA generation assay, qHTS; Potency, µM (titrated, usually from 38.3 µM), for the others: at the highest dose activity change, negative = inhibition, most hits filed as inhibitors; 330,000 compounds, 0.31% hits; AID 540303; active means well fitted inhibition curve with a large enough effect; inconclusive means small, poorly fitted or top-dose-only effect; inactive means no such curve, though single readings can be large or run the other way; tested in mouse RAW 264.7 cells; further: on the % scale 0 is the no-effect control and ±100 the full control effect; nearly all actives have a fitted effect of over 55% in size
SMN2 splice up = enhancers of SMN2 splice variant expression; 210,000 compounds, 2.8% hits; HEK293 SMN2-luciferase splicing reporter, luminescence, 30-36 h; Potency, µM (highest dose often 46.1 µM), for the others: at the highest dose activity change, positive = activation, hits mostly activators; AID 1458; further: % of control where 0% means no effect; nearly all actives have a fitted effect of over 55% in size
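qHTS luciferase splicing reporter: luminescence rises when SMN2 exon 7 is included in transfected HEK293 cells. Compound exposure lasted 30-36 h at 37C, with 4.5 mM final sodium butyrate as control, followed by a ONE-Glo read.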
FLuc counter = firefly luciferase modulation, counter-screen for miR-21 project. purified FLuc, Km substrates, luminescence inhibition. Potency, µM (highest dose often 57.5 µM), for the others: at the highest dose activity change, negative = inhibition, usual class: inhibitors. 360,000 compounds, 6.9% hits;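 further: plate controls were vehicle for no effect and reference inhibitor for full effect; nearly all actives have a fitted effect of over 55% in size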
Target sequence (P08659 whole entry, looked up): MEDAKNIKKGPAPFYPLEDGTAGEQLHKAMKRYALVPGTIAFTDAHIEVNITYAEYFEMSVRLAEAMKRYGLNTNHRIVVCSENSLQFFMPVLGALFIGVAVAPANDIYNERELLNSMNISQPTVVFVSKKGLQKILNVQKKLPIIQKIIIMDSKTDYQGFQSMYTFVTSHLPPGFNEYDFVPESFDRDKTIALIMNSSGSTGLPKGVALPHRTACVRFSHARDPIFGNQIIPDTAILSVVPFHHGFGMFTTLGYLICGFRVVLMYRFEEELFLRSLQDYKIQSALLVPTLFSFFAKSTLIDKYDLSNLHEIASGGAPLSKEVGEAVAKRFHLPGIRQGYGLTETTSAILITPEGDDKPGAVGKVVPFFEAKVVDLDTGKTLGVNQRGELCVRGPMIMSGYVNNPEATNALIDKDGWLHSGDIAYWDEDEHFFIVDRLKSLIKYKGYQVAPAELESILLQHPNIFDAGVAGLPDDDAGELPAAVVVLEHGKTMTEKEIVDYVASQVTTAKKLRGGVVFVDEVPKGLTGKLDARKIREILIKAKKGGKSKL
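Purified P. pyralis luciferase, 10 nM final, with Km-level 10 uM D-luciferin and 10 uM ATP in 50 mM Tris acetate pH 7.5, 10 mM Mg acetate, 0.01% Tween-20, 0.05% BSA; 6-point qHTS titration about 60 µM downward; luminescence read.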
NPC1 prom act = NPC1 promoter activation. Potency, µM (series often up to 9.22 µM), for the others: at the highest dose activation, most hits filed as activators. AID 485313. Huh7 NPC1 promoter luciferase reporter, 24 h. 320,000 compounds, 2.4% hits; further: % of control where 0% means no effect; nearly all actives have a fitted effect of over 60% in size
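Quantitative HTS used a cell-based reporter: Huh7 cells stably bearing the NPC1 promoter upstream of luciferase were treated with compounds for 24 h, and promoter activation was read as luminescence.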
ELG1 genotox = inducers of genotoxicity in HEK293T ELG1-luciferase cells; HEK293T ELG1-luciferase reporter, luminescence, 16 h; Potency, µM (titrated, usually from 46 µM), for inactives: top-dose activity change, positive = activation, hits mostly activators; 330,000 compounds, 1.3% hits; further: % of control where 0% means no effect; nearly all actives have a fitted effect of over 60% in size
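Genotoxic stress is detected as increased luminescence from luciferase-tagged ELG1 in HEK293T cells, measured with ONE-Glo after a 16 hr treatment at 37 °C.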
Starred values were filed as active, the others as inactive; u = inconclusive; x = no result given; [ ] = another dose, or the depositor's remark. An excerpt weighted towards active compounds, which were near 7.3% of everything screened. Unless noted, the call rests on the fitted dose curve; in most records, active means well fitted curve in the direction sought with a large enough effect; inconclusive means small, poorly fitted or top-dose-only effect, or another doubt; inactive means no such curve, though single readings can be large; an effect the other way counts as inactive or inconclusive. Potency means the concentration at half of the fitted maximal effect.

SMILES	Rab9 prom act	uPA generation	SMN2 splice up	FLuc counter	NPC1 prom act	ELG1 genotox
O=C1/C(=C/c2cccs2)CCC/C1=C\c1cccs1	3.55µM*	-4.8%	x	1.9µM*	1.26µM*	u
Cc1occc1C(=O)Nc1cccc2ccccc12	1.58µM*	-2.6%	3.16µM*	2.69µM*	2µM*	5.8µM*
Cc1ccc(NC(=O)c2cccs2)cc1	2.51µM*	-22.2%	u	12µM*	2.51µM*	13µM*
Oc1ccccc1/C=N/n1cnn(Cc2ccccc2Cl)c1=S	-0.1%	-3.1%	15.1%	3.7%	-2.4%	2.0%
CC1CC(C)CN(c2oc(-c3ccccc3F)nc2C#N)C1 (stereo not given)	0.5%	5.5%	x	0.4%	-0.1%	-2.4%
COc1ccc(/C=C/C2=NNC(=O)CC2)cc1	2.82µM*	-4.5%	15.8µM*	u	27.1%	u
CC1CCC(NC(=O)Cn2c(=O)oc3ccccc32)CC1 (stereo not given)	-6.6%	-0.7%	x	-0.1%	0.2%	6.5%
COc1ccc(NC(=O)c2ccc3oc(=O)c(S(=O)(=O)c4ccc(C)cc4)cc3c2)cc1OC	x	x	-3.5%	-1.1%	x	x
CCOc1c(OC(C)=O)ccc(/C=C/c2ccc3cccc(OC(C)=O)c3n2)c1[N+](=O)[O-]	u	x	23.8%	u	u	-2.6%
Clc1ccc(Cl)c(OCc2cc(-c3ccccc3Cl)on2)c1	u	-0.3%	-3.1%	10.7µM*	u	14.1%
Cn1cccc1CNC(=O)Nc1ccc(Cl)cc1	3.55µM*	-0.7%	u	13.5µM*	u	u
Cc1ccc(-c2nc(S(=O)(=O)c3ccc(C)cc3)c(SCC(=O)c3ccccc3)o2)cc1	x	x	4.5%	-8.8%	x	x
CN(C)CCNc1ncnc2c1cnn2-c1cccc(Cl)c1	x	x	x	23.9µM*	x	x
COc1ccc(/C=C/C(=O)Nc2cc(C)nn2-c2nc3ccccc3[nH]2)cc1	u	-4.2%	11.2µM*	1.69µM*	3.98µM*	7.4%
Nc1cccc2c1C(=O)N(C(=O)/C=C/c1cccc(F)c1)C2=O	-4.5%	-5.4%	15.2%	21.3µM*	-8.3%	-0.3%
Cc1cc(C)c(C#N)c(SCC(=O)Nc2ccc3c(c2)OCO3)n1	u	2.3%	15.8µM*	-10.0%	u	16.4µM*
O=C(NCc1ccccn1)c1ccc(-c2ccccc2)cc1	u	5.4%	x	12µM*	u	u
Cc1cccc(C)c1NC(=O)C1=C(O)c2ccccc2N(C)S1(=O)=O	-2.9%	4.0%	3.3%	-0.5%	-2.5%	-4.1%
COC(=O)[C@@]1(Cc2ccc(OC)cc2)[C@@H]2C(=CC(=O)[C@H]2CC(=O)C(=O)N2CCCC2)CN1C(=O)c1ccccc1	-1.4%	8.91µM*	-8.7%	2.0%	6.0%	-14.8%
Cc1cc2c(cc1S(=O)(=O)NCc1ccc(F)cc1)OCC(=O)N2	x	x	x	4.6%	x	x
Oc1ccc(/C=N/Nc2ccnc3cc(Cl)ccc23)cc1O	-2.1%	-7.6%	x	16.9µM*	-4.5%	u
CCOC(=O)/C(C#N)=C/N=c1ccc(C)cn1C	u	-1.1%	x	16.9µM*	u	u
CC(CNC(=O)Cn1ncc2c3ccccc3n(Cc3cccc(Cl)c3)c2c1=O)c1ccccc1 (stereo not given)	x	x	1.0%	3.2%	x	x
N/C(=N\OC(=O)c1cc(Cl)ccc1Cl)c1cccnc1	u	0.1%	u	9.53µM*	14.0%	20.6µM*
CCNc1ncnc2c1nnn2C	x	x	x	-3.1%	x	x
COc1cccc([C@@H]2Oc3ccc(Br)cc3C[C@H]2OC(=O)NCCc2ccc(OC)c(OC)c2)c1	x	x	-0.7%	x	x	x
COc1cc(NC(=O)c2ccc3c(c2)C(=O)N(CCC(C)C)C3=O)c(C(=O)O)cc1OC	3.2%	20.2%	x	u	-2.4%	-2.1%
Cc1ccc(CSc2n[nH]c(N)n2)cc1	-1.4%	-4.7%	x	2.3%	0.2%	2.5%
